# Source: PubChem BioAssay AID853 (Columbia University Molecular Screening Center, 2007)
# Hit rate of the full screen: of about 47,000 compounds, about 200 (0.43%) were called active. Another 1% or so got no clear call; they are omitted. The sample holds actives, similar compounds and a random draw of the others, so the mix is not that of the screen.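 Rule for the calls: active = inhibition of aggregate fluorescence above about 70%, also judged a hit by eye on the cell image (limit read from the data, passing the limit was not always enough); inconclusive = no rule stated for this call; inactive = not judged a hit on image review.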
# Experiment: clearance of mutant huntingtin inclusions, primary screen, imaging, HeLa Exon1htt(103Q)mCFP, confocal imaging (AID 853);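 note: cells exposed to compound for three days before fixation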
# Settings: aggregate imaging, at 1.5 µM; fraction fluorescence in grains: measured here: aggregate grain fluorescence fraction, stronger effect = lower value; inhibition: stronger effect = higher value, zero = plate's median compound well
Structure (SMILES),fraction fluorescence in grains,inhibition
N#Cc1c(/N=C/N2CCCC2)oc(-c2ccccc2)c1-c1ccccc1,60.3,-70.7% (inactive)
O=C(O)c1ccc(NS(=O)(=O)c2cccc3nsnc23)cc1,5.36,70.5% (active)
Cc1cc(C(=O)Nc2ccccc2N2CCOCC2)c2ccccc2n1,9.37,47.3% (inactive)
CNc1nc(SC)nc(N(C#N)CC(=O)OC)n1,30.5,-71% (inactive)
COCCOC(=O)C1=C(C)NC(=O)NC1c1ccc(Cl)cc1 (stereo not drawn),28.5,33.5% (inactive)
CCOC(=O)CN1C(=O)C(=O)c2cc(C)ccc21,50.7,-31.2% (inactive)
CCOc1ccc(C(=O)Nc2cc(OC)ccc2OC)cc1,47.6,-28.5% (inactive)
N=c1c2c(-c3ccccc3)c(-c3ccccc3)oc2ncn1Cc1ccco1,39.1,-27.2% (inactive)
COC(=O)C(C)Oc1ccc2c(-c3cccc([N+](=O)[O-])c3)cc(=O)oc2c1 (stereo not drawn),35.3,9.1% (inactive)
Cc1ccccc1NC(=O)c1cnn(-c2ccccc2)c1NC(=O)c1ccco1,65.2,-45.9% (inactive)
CC(=O)NS(=O)(=O)c1ccc(NC(=S)NC(=O)C(C)(C)C)cc1,7.39,66.5% (inactive)
Cc1cc(-c2ccccc2)nc(N2CCC(C(=O)NC34CC5CC(CC(C5)C3)C4)CC2)n1,31,21.6% (inactive)
Cc1cccc(NC(=O)Cn2cc(C(=O)c3ccco3)c3ccccc32)c1,68.4,-81.7% (inactive)
COc1ccc(NC(=O)COC(=O)Cn2c(C)nc3ccccc32)cc1OC,48.2,-28% (inactive)
Cc1cc2cc(CN(Cc3cccs3)Cc3nnnn3CC3CCCO3)c(=O)[nH]c2cc1C (stereo not drawn),18,47.9% (inactive)
CN1C(=O)CC(N2CCN(c3ccccn3)CC2)C1=O (stereo not drawn),29.4,-42.3% (inactive)
C=CCn1c(-c2ccc3[nH]c(C)c(C)c3c2)n[nH]c1=S,89.3,-112% (inactive)
COC(=O)c1cccc(NC(=O)CSc2nc(C)cc(=O)[nH]2)c1,13.9,27.8% (inactive)
CCS(=O)(=O)N1CCN(C(=O)c2cccs2)CC1,32.5,27.2% (inactive)
CCCc1cc(=O)[nH]c(SCC(=O)OCc2ccccc2)n1,59.2,-54.1% (inactive)
Cc1ccc2cc(CCNC(=O)c3ccc4c(c3)OCO4)c(=O)[nH]c2c1,49.1,-20% (inactive)

Structure (SMILES),fraction fluorescence in grains,inhibition
C#CCSc1nnc(-c2sc3ccccc3c2Cl)o1,52.1,-34.1% (inactive)
CC(=O)c1cccc(NC(=O)c2ccncc2)c1,33.8,20.4% (inactive)
CN(C)/C=C(\C#N)C(=O)c1cccnc1Oc1cccc(F)c1,38.8,-0.9% (inactive)
CC(C)c1nc(N2CCOCC2)c(C#N)c2c1COC(C)(C)C2,31.9,13.4% (inactive)
Cc1nc2nc(C)c(CCC(=O)N3CCN(c4ccccc4)CC3)c(C)n2n1,38.5,-21.5% (inactive)
COc1ccc(Cl)cc1C(=O)NCC#N,28.6,27.9% (inactive)
CC(Sc1nnc(Cc2ccc([N+](=O)[O-])cc2)o1)C(N)=O (stereo not drawn),30.7,0.3% (inactive)
Cc1cccc(C)c1-n1c(C)cc(/C=C2\C(=O)NN(c3ccccc3)C2=O)c1C,26.9,30.9% (inactive)
COc1ccc(NS(=O)(=O)c2ccc(NC(=O)C(C)(C(F)(F)F)C(F)(F)F)cc2)nn1,26.9,-29.8% (inactive)
Cc1cccc2c(=O)n3c(nc12)CCCCC3,18.2,11% (inactive)
O=C(CN1CCOCC1)Nc1c(-c2ccccc2)c2cc(Br)ccc2[nH]c1=O,37.2,15.7% (inactive)
CCOC(=O)C(C)Oc1cccc2c(=O)n(CC(=O)N3CCc4ccccc43)ccc12 (stereo not drawn),44.7,-33.2% (inactive)
CCC(=O)c1ccc(OCC(O)CN2CC(C)OC(C)C2)cc1 (stereo not drawn),7.49,75% (active)
O=C(O)c1ccc(F)c(S(=O)(=O)Nc2ccccc2)c1,49.7,-13.1% (inactive)
Cc1cccc(N(C(=O)Cc2cccs2)C(C(=O)NC2CCCC2)c2ccsc2)c1 (stereo not drawn),20.3,34% (inactive)
O=C(CSc1nnc(-c2cccs2)n1Cc1ccccc1)N1CCc2ccccc2C1,52.6,-33.1% (inactive)
CCC(C)(C)n1nnnc1CN1CCN(c2nc3ccc(C)cc3cc2C#N)CC1,29,23.1% (inactive)
Cc1ccccc1NC(=O)c1ccccc1NS(=O)(=O)c1cccc2cccnc12,11.2,46.2% (inactive)
CCN(CC)S(=O)(=O)c1ccc2c3c(cccc13)C(=O)S2,38.9,-8.8% (inactive)
CCOC(=O)Cn1c2c(c(-c3ccccc3OC)cc1=O)CCCC2,9.78,75.9% (active)
COc1ccccc1-c1nnc(SCC(=O)Nc2cc(C)on2)o1,16.4,15.8% (inactive)

Structure (SMILES),fraction fluorescence in grains,inhibition
COc1cccc(N(CC(=O)NCCSc2ccccn2)S(C)(=O)=O)c1,32.4,-38.8% (inactive)
COc1ccccc1NC(=O)c1ccc2nc(N3C(=O)CCC3=O)sc2c1,16.5,20.1% (inactive)
Cc1cccc(-c2nc3c(c(SCC(=O)N4CCOCC4)n2)CCCC3)c1,18.5,-1.6% (inactive)
COc1ccc(C(C#N)Nc2ccccc2C)cc1 (stereo not drawn),18,57.1% (inactive)
Cc1ccnc(SCCn2c(N(C)Cc3ccccc3)nc3c2c(=O)n(C)c(=O)n3C)n1,35.6,-10.6% (inactive)
COc1cc(C)c(C(C)C)cc1S(=O)(=O)n1ccnc1,38.5,-120% (inactive)
COc1ccc(-n2c(C)csc2=S)cc1,15.4,22.6% (inactive)
Cc1cccc(NC(=O)CSc2nc3c(c(=O)[nH]2)CCCC3)c1C,17.3,10.8% (inactive)
CCOC(=O)Cc1csc(NC(=O)CSc2nnc(-c3cccnc3)n2Cc2ccco2)n1,20.9,-18.9% (inactive)
O=C(CSc1nnc(-c2cccnc2)n1CCc1ccccc1)NCc1ccccc1,34.5,-83.7% (inactive)
COc1cc(/C=C(\C#N)c2nc3c(s2)CC(C)CC3)ccc1O (stereo not drawn),38.1,4% (inactive)
O=C(NCCCNCc1ccccc1)c1ccc(/C=N/O)nc1,39.1,3.6% (inactive)
C[C@H](NC(=O)NCCc1ccccc1)C(=O)O,5.06,70.9% (active)
Cc1sc2nc(SCC(N)=O)n(C)c(=O)c2c1C,18.7,-1.9% (inactive)
COc1ccc(C2CC(=O)C=C(NCC3CCCO3)C2)cc1 (stereo not drawn),23.6,30.2% (inactive)
Cc1c(CN2CCC(C)CC2)c(=O)n(-c2ccccc2)n1C,56.1,-32.3% (inactive)
CCCCOC(=O)Cn1c(=O)n(CC(=O)OCCCC)c2cc(C)ccc21,19,-6.9% (inactive)
CC1=C(C(N)=O)C(c2sccc2C)n2nnnc2N1 (stereo not drawn),60.2,-59.3% (inactive)
CCSc1nnc(NC(=O)Cc2ccccc2OC)s1,52.6,-25.1% (inactive)
c1ccc(CSc2nnc(-c3ccco3)n2Cc2ccccc2)cc1,21.2,-3.2% (inactive)
c1ccc(Nc2n[nH]nc2-c2ccccc2)cc1,19.1,-9.8% (inactive)

Structure (SMILES),fraction fluorescence in grains,inhibition
O=C(Nc1ncc2c(n1)-c1ccccc1OC2)c1ccc(Cl)cc1,34.8,7.6% (inactive)
CCC(c1nnnn1Cc1ccco1)N(CCc1ccccc1)Cc1cc2cccc(C)c2[nH]c1=O (stereo not drawn),4.66,75.8% (active)
O=C(c1ccc(F)cc1)c1c[nH]c(C(=O)NCc2cccnc2)c1,38.1,1% (inactive)
Cc1nc(-c2ccccc2)sc1-c1nc(-c2ccccc2)ncc1S(=O)(=O)c1ccccc1,41.3,7.6% (inactive)
Cn1sc(NC(=O)c2ccccc2)nc1=O,24.3,-16.8% (inactive)
O=C(NCCCCc1ccccc1)C1CC(c2ccc([N+](=O)[O-])cc2)=NO1 (stereo not drawn),23.6,39.3% (inactive)
O=C(NC1CCc2ccccc21)C12CN(Cc3ccccc3)CC1C(c1cccc([N+](=O)[O-])c1)=NO2 (stereo not drawn),39,-1.5% (inactive)
Cn1cnc2c1c(=O)n(Cc1c(Cl)cccc1Cl)c(=O)n2C,24.1,-22.3% (inactive)
Cc1cc(C)cc(NC(=O)c2cccc(NC(=O)C3C4CC5OC(=O)C3C5C4)c2)c1 (stereo not drawn),31,-31.4% (inactive)
O=C(Nc1cccc(NC(=O)c2ccco2)c1)c1cnccn1,17.1,4% (inactive)
O=C(CSc1nnc(-c2ccco2)n1-c1ccccc1)NCCc1ccccc1,28.7,21.9% (inactive)
O=C(CSc1nnc(-c2cccs2)n1-c1ccccc1)NCc1ccco1,19.3,-12.1% (inactive)
O=C(CSCc1ccc(Cl)cc1)N1CCCCC1,25.4,-26.2% (inactive)
O=C(c1ccccn1)c1ncc(C(F)(F)F)cc1Cl,11.8,69.6% (inactive)
CCCCCCC12CCC(C(=O)O)(CC1)CC2,16.8,6% (inactive)
CCOC(=O)c1c(NC(=O)CSc2nnc(CNc3ccc(C)cc3C)o2)sc(C)c1C,20,0.1% (inactive)
COC(=O)[C@@H](NC(=O)Nc1cc(Cl)ccc1C)C(C)C,45.5,-4.8% (inactive)
Oc1c(C(c2cccs2)N2CCN(c3ccc(F)cc3)CC2)sc2ncnn12 (stereo not drawn),72.5,-45.9% (inactive)
CCOc1ccc(NC(=O)Nc2cc(C)on2)cc1,23.9,-47.8% (inactive)
COc1ccc(C(=O)Nc2nc(-c3ccc(OC)cc3)c(-c3ccc([N+](=O)[O-])cc3)s2)cc1,21.2,47.9% (inactive)
O=S(=O)(/C=C/c1ccccc1)NCCc1ccccn1,31.8,7.7% (inactive)
